Measurements reported in the supplement of paper PMC13380429.

System: Vero E6 infected with SARS-CoV-2
Test: inhibition of SARS-CoV-2 cytopathic effect; higher = more antiviral protection, active = above 15
Details: 48 h

Measured: inhibition of SARS-CoV-2 cytopathic effect

CCNC(=O)[C@@H]1CCCN1C(=O)[C@H](CCCNC(=N)N)NC(=O)[C@H](CC(C)C)NC(=O)[C@@H](CC(C)C)NC(=O)[C@H](Cc1ccc(O)cc1)NC(=O)[C@H](CO)NC(=O)[C@H](Cc1c[nH]c2ccccc12)NC(=O)[C@H](Cc1c[nH]cn1)NC(=O)[C@@H]1CCC(=O)N1 [leuprolide]
inactive: 1 nM -3.75% | 8.33 nM 3.77% | 100 nM 3.45% | 833.33 nM 0.4% | 10000 nM -1.48%

Cc1ccc(-c2cc(C(F)(F)F)nn2-c2ccc(S(N)(=O)=O)cc2)cc1 [celecoxib]
inactive: 1 nM 1.41% | 8.33 nM 1.32% | 100 nM 1.91% | 833.33 nM 1.62% | 10000 nM -4.95%

COc1ccc(C(=O)NCc2cccnc2)cc1C(=O)NCc1cccnc1 [picotamide]
inactive: 1 nM -0.44% | 8.33 nM 2.62% | 100 nM 0.96% | 833.33 nM 0.22% | 10000 nM -1.62%

COc1cccc(OC)c1OCCNC[C@H]1COc2ccccc2O1
inactive: 1 nM -0.3% | 8.33 nM 0.6% | 100 nM 0.45% | 833.33 nM 0% | 10000 nM 0.85%

CCCCCCCCCCCCCCCCOP(=O)([O-])OCC[N+](C)(C)C [miltefosine]
inactive: 1 nM -3.26% | 8.33 nM -0.08% | 100 nM 0.27% | 833.33 nM 0.17% | 10000 nM 3.55%

O=C1C2CC=CCC2C(=O)N1SC(Cl)(Cl)Cl (stereo not given) [captan]
inactive: 1 nM 1.85% | 8.33 nM 4.35% | 100 nM 4.16% | 833.33 nM 4.29% | 10000 nM 7.49%

Cc1cccc(C)c1NC(=O)CN1CCN(CCCC(c2ccc(F)cc2)c2ccc(F)cc2)CC1 [lidoflazine]
inactive: 1 nM -2.3% | 8.33 nM 0.7% | 100 nM 0.47% | 833.33 nM -1.87% | 10000 nM -10.2%

CS(=O)(=O)N1CCN(Cc2cc3nc(-c4cccc5[nH]ncc45)nc(N4CCOCC4)c3s2)CC1
inactive: 1 nM -1.74% | 8.33 nM -2.51% | 100 nM 6.27% | 833.33 nM -5.78% | 10000 nM 3.43%

CC(C)COc1ccc(CNC(=O)N(Cc2ccc(F)cc2)C2CCN(C)CC2)cc1 [pimavanserin]
inactive: 1 nM -1.81% | 8.33 nM -0.8% | 100 nM 0.2% | 833.33 nM -0.47%
active: 10000 nM 24%

C=CC[C@]1(O)CC[C@H]2[C@@H]3CCC4=CCCC[C@@H]4[C@H]3CC[C@@]21C [allylestrenol]
inactive: 1 nM -1.01% | 8.33 nM -2.16% | 100 nM 1.52% | 833.33 nM 1.07% | 10000 nM 1.75%

CC(=O)NC1N=C(c2ccccc2)c2ccccc2NC1=O (stereo not given)
inactive: 1 nM 0.39% | 8.33 nM 1.87% | 100 nM -0.74% | 833.33 nM 0.99% | 10000 nM -0.69%

CC12CC3CC(C)(C1)CC(N)(C3)C2 [memantine]
inactive: 1 nM 0.45% | 8.33 nM 0.23% | 100 nM 1.56% | 833.33 nM 2% | 10000 nM -1.57%

COc1cc2ncnc(Sc3nnc(C)s3)c2cc1OC
inactive: 1 nM -1.42% | 8.33 nM 0.72% | 100 nM 3.01% | 833.33 nM 1.54%
active: 10000 nM 24.4%

CC[C@@](C)(Nc1ccnc(-c2c[nH]c3ncccc23)n1)C(=O)NCC(F)(F)F [decernotinib]
inactive: 1 nM -1.03% | 8.33 nM 0.41% | 100 nM -0.04% | 833.33 nM 1.86% | 10000 nM 2.32%

N#Cc1c[nH]c2c(C(=O)N3CCN(CCc4ccc(F)cc4)CC3)cccc12 [pruvanserin]
inactive: 1 nM 3.23% | 8.33 nM -1.53% | 100 nM 2.62% | 833.33 nM 1.31% | 10000 nM 1.69%

CC1CS(=O)(=O)CCN1/N=C/c1ccc([N+](=O)[O-])o1 (stereo not given) [nifurtimox]
inactive: 1 nM -0.09% | 8.33 nM 0.8% | 100 nM -1.28% | 833.33 nM 2.01% | 10000 nM 1.23%

CNC(=O)N(C)N=O [nitrosodimethylurea]
inactive: 1 nM -0.7% | 8.33 nM -0.84% | 100 nM -4.76% | 833.33 nM 1.42% | 10000 nM -2.36%

CC(=O)c1cc([N+](=O)[O-])c(Sc2ccc(F)cc2F)s1
inactive: 1 nM -0.55% | 8.33 nM 1.74% | 100 nM 0.23% | 833.33 nM -0.14%
active: 10000 nM 19.6%
